# Measurements reported in the OligoGym collection.
# Molecular target: MTG1
# Assay: pooled miR-30 sensor sort-seq; sequence = guide strand
# Conditions: shRNA
# Also: reference of the scale not given here.
row,Sequence,sensor-assay potency score (higher = more potent)
1,TAAGTGTTGCATAATTTTCTGC,0.0697
2,TTCTCTTTTCGGTGGTAGCGGT,-0.857
3,TTTGTTGAGGGTGTACAGCAGG,-0.227

# Molecular target: MTMR14
# Assay: as above
# Conditions: shRNA
row,Sequence,sensor-assay potency score (higher = more potent)
1,TTATTTTGTGATCTGTGTCAAA,-0.837
2,TTGAACAGGATTACTGGGCAGA,-0.111
3,TGACAGGTATCGAAGCAGCTTG,-1.11
4,TCGAAGAGCACAGTCCTCCTCC,-0.118
5,TGAAACAGTAGTCTCGGCCAAA,-1.3
6,TTTGCTGAGCCGATCTACCAAC,-1.14
7,TTTGTGATCTGTGTCAAACTGC,0.417
8,TGAGATACAGTGTACCAGCAGC,-0.892
9,TTGTCCACCTTCTCAGAGGAGG,-1.29
10,TTCGTGTTTGGAATCACGCTGA,0.52
11,TATTTGACTGACAGGTATCGAA,-0.898
12,TTTGGAATCACGCTGAAACAGT,-0.856

# Molecular target: MTOR
# Assay: as above
# Conditions: shRNA
row,Sequence,sensor-assay potency score (higher = more potent)
1,ATAGCATTGGTCAACATTCTTG,-0.775
2,TTCTTCTCCCTGTAGTCCCGGA,-0.437
3,TAGGAATCCGTCCTCGTTCGGG,-0.165
4,TTGGGTCTCATCATTAACCAGG,-0.739
5,TTTGGTATTTGTGTCCATCAGC,-0.533
6,TATATTCTTCAACAGCAGCTAG,-0.667
7,TTTAGTTGAGTATTTGTTCTGC,0.462
8,TTGACCACTGAAAACATCCCAG,0.0557
9,TTTGTGTCCATCAGCCTCCAGT,-0.591
10,TTTGATGAGCAGCTCAACTTGC,0.357
11,TTACTATGTTTCACTGTCCTGG,-0.25
12,TTGTTGGCTGCATTGTGCCGGG,-0.403
13,TTATTCTGATACAACATGGTGT,0.00722
14,TATCCCTTGACAATTCTGCAGA,-0.562
15,TTAGAAGGAAAACAAACTCATG,-1.25
16,TTAGAAGCCACTGTCAGTGGGT,0.584
17,TTTTGGGGAAACATATTGCAGC,-1.1
18,TAAATCTCGACCATAGGCCTGA,0.425
19,TTTCATGGGATGTCGCTTGTTT,0.0185
20,TATAATTGGTTCTTCGGTCAAA,-0.45
21,TAGCATTGGTCAACATTCTTGT,0.089
22,TTCTCTGGAAACTTCTCTCGGG,-0.303
23,TCTCTGGAAACTTCTCTCGGGT,-0.556
24,TTGAGTATTTGTTCTGCTCATA,-0.623
